# About 79,000 compounds went through this panel and 15% of them were active in at least one assay; those are over-represented in the sample as a whole. A number with no mark means an inactive call. Calls of active or inactive are those of the source. Cut-off read from the data, not from the text of the source: active = growth inhibition above about 70%; inactive = the rest.
# Experiments:
# [1] = NCI Yeast Anticancer Drug Screen. Data for the rad50 strain (AID 155);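 note: 0% = growth of vehicle-only cultures of the same strain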; settings: S. cerevisiae rad50 strain growth inhibition, stronger effect = higher value
# How it was run: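 Compounds were tested on a yeast strain with an engineered DNA damage repair alteration; the reported value is growth inhibition normalised to vehicle treatment.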
# [2] = NCI Yeast Anticancer Drug Screen. Data for the mec2-1 strain (AID 157); settings: S. cerevisiae mec2-1 strain, stronger effect = higher value
# How it was run: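 Compounds were applied to mec2-1 yeast cells. Their growth was then compared with that of vehicle-treated cultures to give growth inhibition.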
# [3] = NCI Yeast Anticancer Drug Screen. Data for the sgs1 mgt1 strain (AID 161);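 note: 0% = growth of cultures given vehicle only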; settings: S. cerevisiae sgs1 mgt1 strain, stronger effect = higher value
# How it was run: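 Growth of a repair-deficient yeast mutant was monitored after compound treatment and expressed as inhibition relative to vehicle-treated cultures.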
# [4] = NCI Yeast Anticancer Drug Screen. Data for the cln2 rad14 strain (AID 165);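 note: 0% = growth equal to vehicle treated cultures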; settings: S. cerevisiae cln2 rad14 strain, stronger effect = higher value
# How it was run: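 Strain: cln2 rad14 yeast, altered in cell cycle control and DNA damage repair. Read-out: growth inhibition vs vehicle.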
# [5] = NCI Yeast Anticancer Drug Screen. Data for the bub3 strain (AID 167); settings: S. cerevisiae bub3 mutant strain, stronger effect = higher value
# How it was run: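 Growth of a checkpoint-deficient yeast mutant is measured after compound exposure. Values represent inhibition relative to vehicle.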
# [6] = NCI Yeast Anticancer Drug Screen. Data for the mlh1 rad18 strain (AID 175); settings: S. cerevisiae mlh1 rad18 strain growth inhibition, stronger effect = higher value
# How it was run: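 A repair-deficient yeast strain is exposed to test compound, and growth is scored relative to vehicle-treated controls.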
# [7] = at 5.0 µM (retest, dose inferred, filed as 0.5)
# [8] = at 50.0 µM (retest, dose inferred, filed as 5.0)
Compound,"growth inhibition [1, 7]","growth inhibition [1, 8]",growth inhibition ([1]; at 50.0 µM),"growth inhibition [2, 7]","growth inhibition [2, 8]",growth inhibition ([2]; at 50.0 µM),"growth inhibition [3, 7]","growth inhibition [3, 8]",growth inhibition ([3]; at 50.0 µM),"growth inhibition [4, 7]","growth inhibition [4, 8]",growth inhibition ([4]; at 50.0 µM),"growth inhibition [5, 7]","growth inhibition [5, 8]",growth inhibition ([5]; at 50.0 µM),"growth inhibition [6, 7]","growth inhibition [6, 8]",growth inhibition ([6]; at 50.0 µM)
O=[N+]([O-])c1ccc2c(c1)/C(=C/c1ccc(O)cc1)c1ccccc1-2,9%,86% (active),88.3% (active),1%,82% (active),88.8% (active),2%,82% (active),91.3% (active),-2%,84% (active),86.8% (active),-2%,85% (active),88.6% (active),6%,83% (active),88.8% (active)
c1ccc(C2=NCCC(c3ccccc3)S2)cc1 (configuration not stated),-2%,5%,-2.55%,-4%,3%,-4.1%,-3%,4%,55.5%,-19%,-4%,-41.5%,2%,0%,68.1%,0%,8%,21.9%
Clc1ccc(OCC(Cn2ccnc2)c2ccc(Cl)cc2)cc1 (configuration not stated),74% (active),91% (active),99.8% (active),55%,80% (active),99.9% (active),70% (active),97% (active),99.8% (active),60%,89% (active),99.5% (active),73% (active),98% (active),99.8% (active),64%,97% (active),99.2% (active)
C=C(Br)COc1ccc2c(C)cc(=O)oc2c1,38%,39%,67.5%,35%,32%,25.7%,42%,47%,75.2% (active),38%,32%,36%,45%,43%,68.8%,49%,51%,49.8%
Cc1cccc2c(Nc3ccc(NS(C)(=O)=O)cc3)c3ccccc3nc12,55%,94% (active),96.5% (active),-1%,41%,47.3%,1%,17%,28.6%,-7%,19%,-12.7%,-2%,2%,24.6%,-2%,31%,39.3%
Nn1c2ccccc2c2ccccc21,-106%,-52%,35%,-44%,-53%,11.8%,-32%,-25%,8.1%,-54%,-77%,12%,-72%,-80%,-6%,-78%,6%,75.1% (active)
CCOC(=O)/C(=C\c1cccc([N+](=O)[O-])c1)C(C)=O,36%,98% (active),93.2% (active),24%,99% (active),94.8% (active),33%,99% (active),93.2% (active),27%,98% (active),90.5% (active),62%,99% (active),92% (active),41%,99% (active),92.3% (active)
O=C(Nc1ccc(C(=O)Nc2ccc3c(O)cc(S(=O)(=O)O)cc3c2)cc1)c1ccccc1,0%,-2%,25.8%,2%,34%,-5.7%,2%,21%,25.8%,1%,-13%,1.4%,0%,-6%,1.15%,19%,6%,47%
O=C(/C(=C/c1ccc(Cl)cc1)c1ccccc1)c1ccc(O)cc1,94% (active),94% (active),95.8% (active),64%,97% (active),95.5% (active),94% (active),94% (active),96.5% (active),53%,92% (active),92.5% (active),89% (active),95% (active),97.3% (active),96% (active),95% (active),97% (active)
COc1cccc2c1C(=O)c1c(O)c3c(c(O)c1C2=O)C[C@@](O)(/C(C)=N/NS(C)(=O)=O)C[C@@H]3OC1CC(N)C(O)C(C)O1 (some centres not stated),42%,94% (active),95.2% (active),18%,80% (active),81.3% (active),12%,77% (active),94.2% (active),15%,52%,70% (active),12%,91% (active),90.5% (active),14%,89% (active),91.6% (active)
Clc1ccc(CN2COc3c(cc(Cl)c4cccnc34)C2)c(Cl)c1,6%,98% (active),23.6%,-20%,91% (active),22.9%,-1%,97% (active),-6.85%,-9%,97% (active),46.1%,0%,98% (active),3%,0%,95% (active),1.4%
Cc1c(C2Cc3ccccc3N2C(=O)/C=C\C(=O)O)c2ccccc2n1C (configuration not stated),33%,32%,74.8% (active),25%,35%,33.4%,39%,34%,40.4%,31%,35%,53.5%,38%,38%,32.6%,42%,35%,22.4%
Nn1c(-c2ccccc2)nn(C(=O)c2ccccc2)c1=O,0%,39%,39.5%,-2%,45%,39.7%,15%,50%,60%,-1%,8%,30.4%,-3%,62%,14.7%,1%,58%,87.7% (active)
CCOC(=O)OCCSCCOC(=O)OCC,-14%,19%,-4.35%,-12%,36%,17.6%,-5%,8%,14.2%,15%,-6%,13.8%,-9%,18%,19%,0%,47%,-9.65%
CCc1scc(C)[n+]1CC(=O)c1cccc([N+](=O)[O-])c1,-1%,15%,-6.25%,-10%,3%,-2.9%,11%,2%,-4.4%,12%,18%,17.6%,12%,25%,8.95%,19%,22%,-1.95%
CC1(Cc2ccccc2)CCCC(C=O)C1=O.[Cu+2] (configuration not stated),1%,98% (active),66.5%,0%,97% (active),31.5%,-4%,98% (active),94.7% (active),0%,92% (active),-21.9%,-3%,96% (active),-3.85%,0%,99% (active),44.9%
Cc1cc(Cl)c2c(c1)C(=O)/C(=C/c1ccc(Cl)cc1)O2,5%,99% (active),88.3% (active),18%,99% (active),90% (active),-17%,99% (active),84.1% (active),26%,99% (active),89.2% (active),-22%,98% (active),88.7% (active),13%,99% (active),85.3% (active)
O=C(NC(c1ccccc1)N1CCOCC1)c1ccccc1 (configuration not stated),2%,-1%,99% (active),-7%,7%,95.6% (active),0%,-3%,96.3% (active),-2%,3%,76.9% (active),-3%,-2%,83.4% (active),-9%,-1%,98.8% (active)
Cc1sc(N=Nc2c(O)[nH]c3ccccc23)nc1-c1ccccc1,20%,31%,-2%,16%,27%,-2.15%,17%,30%,19.9%,14%,19%,13.7%,24%,60%,-20.1%,11%,39%,-26.4%

# Reference: PubChem BioAssay (NCI)
